# Results reported in the supplement of paper PMC4954754.
# ± gives the uncertainty stated by the source.
# Test system: HEK293T-Rex XBP1-RLuc
# Assay: XBP1-RLuc splicing reporter activation, triplicate, relative to 500 nM thapsigargin (% of thapsigargin); higher = stronger IRE1/XBP1s reporter activation
# Settings: 6.8 µM; 18 h; screen: confirmation
# Method: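 HEK293T-Rex cells stably expressing the ERSE-firefly luciferase (BiP promoter, ATF6-preferring) or XBP1-splicing Renilla luciferase (IRE1/XBP1s) reporter, 1536-well plates, compound at 6.8 µM for 18 hr at 37 °C; luminescence read […] and expressed as % activation = 100*(compound - median DMSO)/(median 500 nM thapsigargin - median DMSO). Primary screen was single-pass; confirmation screen in triplicate (mean ± SD).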
row,SMILES,XBP1-RLuc splicing reporter activation
1,CCOC(=O)c1sc(NC(=O)c2cccc3ccccc23)nc1C,2.85 ± 0.37
2,Cc1ccc(/C=C(\C#N)C(=O)Nc2cccc(Cl)c2)o1,0.278 ± 1.4
3,Cc1ccc(-c2csc(Nc3ccc(O)cc3)n2)cc1,21.3 ± 2.7
4,N#C/C(=C/c1ccc(O)c(O)c1)c1nc2ccccc2[nH]1,10.3 ± 0.38
5,O=[N+]([O-])c1ccccc1N/N=C/c1ccc(O)c(O)c1,10.3 ± 1.3
6,C(=N/Nc1nnc2c(n1)[nH]c1ccccc12)/c1c[nH]c2ccccc12,9.3 ± 1.4
7,COc1c(O)cc2oc(-c3ccc(O)c(O)c3)cc(=O)c2c1O,53.7 ± 3.8
8,NC(=O)c1c(NC(=O)/C=C/c2ccccc2)sc2c1CCCCC2,6.12 ± 0.94
9,O=C(N/N=C/c1ccc(Cl)cc1)c1n[nH]c2c1CCCC2,3.79 ± 8.1
10,CN(C)c1ccc(/C=C(/C#N)C(=O)Nc2ccc(O)cc2)cc1,22.2 ± 0.63
11,CCOc1ccc(NC(=O)c2cccc(F)c2)c([N+](=O)[O-])c1,1.77 ± 2.1
12,CN(C)/C=N/C1=C(C#N)C(c2ccc3c(c2)OCO3)c2ccc3ccccc3c2O1 (centres undefined),1.3 ± 3.6
13,O=C(Nc1ccc(Cl)cn1)c1ccc(Cl)cc1Cl,0.717 ± 0.56
14,N#Cc1ccc(-c2cccs2)nc1SCc1ccccn1,0.766 ± 2.5
15,Nc1ccc2sc(-c3cc(Cl)c(N)c(Cl)c3)nc2c1,10.16 ± 0.093
16,CN(C)c1ccc(C2C(C#N)=C(N)Oc3c2sc2ccccc32)cc1[N+](=O)[O-] (centres undefined),9.04 ± 0.83
17,Cc1ccccc1NC(=O)c1sc2nc(N)c(C#N)c(-c3ccc(C(C)C)cc3)c2c1N,15.4 ± 2.4
18,Cc1ccc(Nc2nc(N)c3ccccc3n2)cc1Cl,8.06 ± 2.4
19,COc1ccc(-n2nnnc2SCC(N)=O)c(OC)c1,13.9 ± 1.2
